# Measured values taken from the supplement of paper PMC4466140.
# B1: unnamed (peptide)
# chain: NSMRPPLLIPAATTK
# B2: unnamed (peptide)
# chain: SSAAPPPPPRRATPE
# Tests used:
# Assay in all cases: SPOT peptide array binding signal intensity (averaged, normalized) (arbitrary units (background-subtracted, floor 0; scale differs between SH3 domains)); higher = stronger binding of the SH3 domain to the peptide
# AgAbp1 = biological target: AgAbp1
# How it was run: (§1)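 Spot intensities were captured after detection with anti-GST antibody, an HRP-linked anti-mouse secondary and luminol, and quantified with Genespotter. The probes were GST-fused SH3 domains from four yeast species, produced in E. coli BL21(DE3), purified on glutathione Sepharose and incubated at 10 μg/ml overnight at 4°C on cellulose-bound synthetic 15-mer peptides with cysteines replaced by serines. Binding signal is the normalized, background-subtracted spot intensity averaged over replicates, and its arbitrary units differ between domains.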
# AgBbc1 = biological target: AgBbc1
# How it was run: as §1
# AgBem1-D1 = biological target: AgBem1-D1
# How it was run: as §1
# AgBzz1-D1 = biological target: AgBzz1-D1
# How it was run: as §1
# AgBzz1-D2 = biological target: AgBzz1-D2
# How it was run: as §1
# AgCyk3 = biological target: AgCyk3
# How it was run: as §1
# AgFus1 = biological target: AgFus1
# How it was run: as §1
# AgHof1 = biological target: AgHof1
# How it was run: as §1
# AgHse1 = biological target: AgHse1
# How it was run: as §1
# AgLsb1 = biological target: AgLsb1
# How it was run: as §1
# AgLsb4 = biological target: AgLsb4
# How it was run: as §1
# AgMyo5 = biological target: AgMyo5
# How it was run: as §1
# AgNbp2 = biological target: AgNbp2
# How it was run: as §1
# AgRvs167 = biological target: AgRvs167
# How it was run: as §1
# AgSho1 = biological target: AgSho1
# How it was run: as §1
# AgSla1-D1-D2 = biological target: AgSla1-D1-D2
# How it was run: as §1
# AgSla1-D3 = biological target: AgSla1-D3
# How it was run: as §1
# CaAbp1-D1 = biological target: CaAbp1-D1
# How it was run: as §1
# CaAbp1-D2 = biological target: CaAbp1-D2
# How it was run: as §1
# CaBbc1 = biological target: CaBbc1
# How it was run: as §1
# CaBem1-D1 = biological target: CaBem1-D1
# How it was run: as §1
# CaBzz1-D1 = biological target: CaBzz1-D1
# How it was run: as §1
# CaBzz1-D2 = biological target: CaBzz1-D2
# How it was run: as §1
# CaCyk3 = biological target: CaCyk3
# How it was run: as §1
# CaFus1 = biological target: CaFus1
# How it was run: as §1
# CaHof1 = biological target: CaHof1
# How it was run: as §1
# CaHse1 = biological target: CaHse1
# How it was run: as §1
# CaLsb1 = biological target: CaLsb1
# How it was run: as §1
# CaLsb4 = biological target: CaLsb4
# How it was run: as §1
# CaMyo5 = biological target: CaMyo5
# How it was run: as §1
# CaNbp2 = biological target: CaNbp2
# How it was run: as §1
# CaRvs167 = biological target: CaRvs167
# How it was run: as §1
# CaRvs167-3 = biological target: CaRvs167-3
# How it was run: as §1
# CaSho1 = biological target: CaSho1
# How it was run: as §1
# CaSla1-D1-D2 = biological target: CaSla1-D1-D2
# How it was run: as §1
# CaSla1-D3 = biological target: CaSla1-D3
# How it was run: as §1
# ScAbp1 = biological target: ScAbp1
# How it was run: as §1
# ScBbc1 = biological target: ScBbc1
# How it was run: as §1
# ScBem1-D1 = biological target: ScBem1-D1
# How it was run: as §1
# ScBzz1-D1 = biological target: ScBzz1-D1
# How it was run: as §1
# ScBzz1-D2 = biological target: ScBzz1-D2
# How it was run: as §1
# ScCyk3 = biological target: ScCyk3
# How it was run: as §1
# ScFus1 = biological target: ScFus1
# How it was run: as §1
# ScHof1 = biological target: ScHof1
# How it was run: as §1
# ScHse1 = biological target: ScHse1
# How it was run: as §1
# ScLsb1 = biological target: ScLsb1
# How it was run: as §1
# ScLsb2 = biological target: ScLsb2
# How it was run: as §1
# ScLsb3 = biological target: ScLsb3
# How it was run: as §1
# ScLsb4 = biological target: ScLsb4
# How it was run: as §1
# ScMyo3 = biological target: ScMyo3
# How it was run: as §1
# ScMyo5 = biological target: ScMyo5
# How it was run: as §1
# ScNbp2 = biological target: ScNbp2
# How it was run: as §1
# ScPex13 = biological target: ScPex13
# How it was run: as §1
# ScRvs167 = biological target: ScRvs167
# How it was run: as §1
# ScSho1 = biological target: ScSho1
# How it was run: as §1
# ScSla1-D1-D2 = biological target: ScSla1-D1-D2
# How it was run: as §1
# ScSla1-D3 = biological target: ScSla1-D3
# How it was run: as §1
# SpAbp1-D1 = biological target: SpAbp1-D1
# How it was run: as §1
# SpBbc1 = biological target: SpBbc1
# How it was run: as §1
# SpBzz1-D1 = biological target: SpBzz1-D1
# How it was run: as §1
# SpBzz1-D2 = biological target: SpBzz1-D2
# How it was run: as §1
# SpCyk3 = biological target: SpCyk3
# How it was run: as §1
# SpHof1 = biological target: SpHof1
# How it was run: as §1
# SpHof1-2 = biological target: SpHof1-2
# How it was run: as §1
# SpHof1-3 = biological target: SpHof1-3
# How it was run: as §1
# SpHse1 = biological target: SpHse1
# How it was run: as §1
# SpLsb1 = biological target: SpLsb1
# How it was run: as §1
# SpLsb4 = biological target: SpLsb4
# How it was run: as §1
# SpMyo1 = biological target: SpMyo1
# How it was run: as §1
# SpNbp2 = biological target: SpNbp2
# How it was run: as §1
# SpPex13 = biological target: SpPex13
# How it was run: as §1
# SpRvs167 = biological target: SpRvs167
# How it was run: as §1
# SpSla1-D1-D2 = biological target: SpSla1-D1-D2
# How it was run: as §1
# SpSla1-D3 = biological target: SpSla1-D3
# How it was run: as §1
binder,measurement,setting,value
B1,SPOT peptide array binding signal intensity,AgAbp1,0.5
same,SPOT peptide array binding signal intensity,AgBbc1,13.5
same,SPOT peptide array binding signal intensity,AgBem1-D1,450
same,SPOT peptide array binding signal intensity,AgBzz1-D1,19
same,SPOT peptide array binding signal intensity,AgBzz1-D2,16.5
same,SPOT peptide array binding signal intensity,AgCyk3,1
same,SPOT peptide array binding signal intensity,AgFus1,384
same,SPOT peptide array binding signal intensity,AgHof1,20.5
same,SPOT peptide array binding signal intensity,AgHse1,210
same,SPOT peptide array binding signal intensity,AgLsb1,128
same,SPOT peptide array binding signal intensity,AgLsb4,12
same,SPOT peptide array binding signal intensity,AgMyo5,15
same,SPOT peptide array binding signal intensity,AgNbp2,114
same,SPOT peptide array binding signal intensity,AgRvs167,2.33
same,SPOT peptide array binding signal intensity,AgSho1,390
same,SPOT peptide array binding signal intensity,AgSla1-D1-D2,4
same,SPOT peptide array binding signal intensity,AgSla1-D3,1.75
same,SPOT peptide array binding signal intensity,CaAbp1-D1,63.5
same,SPOT peptide array binding signal intensity,CaAbp1-D2,121
same,SPOT peptide array binding signal intensity,CaBbc1,47.2
same,SPOT peptide array binding signal intensity,CaBem1-D1,378
same,SPOT peptide array binding signal intensity,CaBzz1-D1,190
same,SPOT peptide array binding signal intensity,CaBzz1-D2,111
same,SPOT peptide array binding signal intensity,CaCyk3,5.5
same,SPOT peptide array binding signal intensity,CaFus1,1550
same,SPOT peptide array binding signal intensity,CaHof1,0.5
same,SPOT peptide array binding signal intensity,CaHse1,103
same,SPOT peptide array binding signal intensity,CaLsb1,13.2
same,SPOT peptide array binding signal intensity,CaLsb4,516
same,SPOT peptide array binding signal intensity,CaMyo5,133
same,SPOT peptide array binding signal intensity,CaNbp2,291
same,SPOT peptide array binding signal intensity,CaRvs167,83.8
same,SPOT peptide array binding signal intensity,CaRvs167-3,3.75
same,SPOT peptide array binding signal intensity,CaSho1,1320
same,SPOT peptide array binding signal intensity,CaSla1-D1-D2,244
same,SPOT peptide array binding signal intensity,CaSla1-D3,317
same,SPOT peptide array binding signal intensity,ScAbp1,4
same,SPOT peptide array binding signal intensity,ScBbc1,1.5
same,SPOT peptide array binding signal intensity,ScBem1-D1,≤ 0
same,SPOT peptide array binding signal intensity,ScBzz1-D1,7.5
same,SPOT peptide array binding signal intensity,ScBzz1-D2,19.5
same,SPOT peptide array binding signal intensity,ScCyk3,6
same,SPOT peptide array binding signal intensity,ScFus1,508
same,SPOT peptide array binding signal intensity,ScHof1,≤ 0
same,SPOT peptide array binding signal intensity,ScHse1,160
same,SPOT peptide array binding signal intensity,ScLsb1,232
same,SPOT peptide array binding signal intensity,ScLsb2,1
same,SPOT peptide array binding signal intensity,ScLsb3,303
same,SPOT peptide array binding signal intensity,ScLsb4,208
same,SPOT peptide array binding signal intensity,ScMyo3,47.5
same,SPOT peptide array binding signal intensity,ScMyo5,8.5
same,SPOT peptide array binding signal intensity,ScNbp2,150
same,SPOT peptide array binding signal intensity,ScPex13,222
same,SPOT peptide array binding signal intensity,ScRvs167,53.7
same,SPOT peptide array binding signal intensity,ScSho1,562
same,SPOT peptide array binding signal intensity,ScSla1-D1-D2,266
same,SPOT peptide array binding signal intensity,ScSla1-D3,430
same,SPOT peptide array binding signal intensity,SpAbp1-D1,27
same,SPOT peptide array binding signal intensity,SpBbc1,2.75
same,SPOT peptide array binding signal intensity,SpBzz1-D1,273
B2,SPOT peptide array binding signal intensity,CaNbp2,1
same,SPOT peptide array binding signal intensity,CaRvs167,349
same,SPOT peptide array binding signal intensity,CaRvs167-3,0.5
same,SPOT peptide array binding signal intensity,CaSho1,≤ 0
same,SPOT peptide array binding signal intensity,CaSla1-D1-D2,1870
same,SPOT peptide array binding signal intensity,CaSla1-D3,0.25
same,SPOT peptide array binding signal intensity,ScAbp1,3
same,SPOT peptide array binding signal intensity,ScBbc1,0.5
same,SPOT peptide array binding signal intensity,ScBem1-D1,≤ 0
same,SPOT peptide array binding signal intensity,ScBzz1-D1,24
same,SPOT peptide array binding signal intensity,ScBzz1-D2,5
same,SPOT peptide array binding signal intensity,ScCyk3,1
same,SPOT peptide array binding signal intensity,ScFus1,≤ 0
same,SPOT peptide array binding signal intensity,ScHof1,7
same,SPOT peptide array binding signal intensity,ScHse1,≤ 0
same,SPOT peptide array binding signal intensity,ScLsb1,315
same,SPOT peptide array binding signal intensity,ScLsb2,49.5
same,SPOT peptide array binding signal intensity,ScLsb3,3110
same,SPOT peptide array binding signal intensity,ScLsb4,711
same,SPOT peptide array binding signal intensity,ScMyo3,124
same,SPOT peptide array binding signal intensity,ScMyo5,83.8
same,SPOT peptide array binding signal intensity,ScNbp2,36
same,SPOT peptide array binding signal intensity,ScPex13,300
same,SPOT peptide array binding signal intensity,ScRvs167,1890
same,SPOT peptide array binding signal intensity,ScSho1,3
same,SPOT peptide array binding signal intensity,ScSla1-D1-D2,1390
same,SPOT peptide array binding signal intensity,ScSla1-D3,≤ 0
same,SPOT peptide array binding signal intensity,SpAbp1-D1,160
same,SPOT peptide array binding signal intensity,SpBbc1,≤ 0
same,SPOT peptide array binding signal intensity,SpBzz1-D1,757
same,SPOT peptide array binding signal intensity,SpBzz1-D2,142
same,SPOT peptide array binding signal intensity,SpCyk3,2.5
same,SPOT peptide array binding signal intensity,SpHof1,10.2
same,SPOT peptide array binding signal intensity,SpHof1-2,33.5
same,SPOT peptide array binding signal intensity,SpHof1-3,366
same,SPOT peptide array binding signal intensity,SpHse1,10.5
same,SPOT peptide array binding signal intensity,SpLsb1,101
same,SPOT peptide array binding signal intensity,SpLsb4,2800
same,SPOT peptide array binding signal intensity,SpMyo1,876
same,SPOT peptide array binding signal intensity,SpNbp2,≤ 0
same,SPOT peptide array binding signal intensity,SpPex13,≤ 0
same,SPOT peptide array binding signal intensity,SpRvs167,1860
same,SPOT peptide array binding signal intensity,SpSla1-D1-D2,62
same,SPOT peptide array binding signal intensity,SpSla1-D3,0.5
